From PubChem BioAssay
A number with no mark means an inactive call. Entries that show only a call come without a potency. For some of these results: Potency and affinity values are given separately. Calls of active or inactive are those of the source. Unless noted, no rule for the calls is given here.

How the values were obtained:
[1] = antimalarial activity against Dd2 strain (AID 2302;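 active = growth inhibition above 50% at the single 2 µM test dose, taken to imply half-maximal potency below 2 µM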); details: P. falciparum Dd2 in RBCs, LDH growth readout, 72 h; at 2 µM; hits give high values
[2] = human hepatoma cell viability loss – ATP luminescence, cytotoxicity control for P. falciparum antimalarial project, primary screen (AID 2303;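 active = inhibition above 50%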); details: HepG2 viability, 24-48 h, at 10 µM, hits give high values
[3] = molecular target: L-lactate dehydrogenase (Plasmodium falciparum (isolate CDC / Honduras)) (UniProt Q27743); assay: PfLDH activity inhibition – cell lysate, 3D7 strain, counter-screen for P. falciparum growth inhibition project (AID 2304); details: P. falciparum 3D7 crude extract, LDH APAD/NBT absorbance; at 2 µM; hits give high values
Chain of L-lactate dehydrogenase (Plasmodium falciparum (isolate CDC / Honduras)) (Q27743 whole entry, looked up): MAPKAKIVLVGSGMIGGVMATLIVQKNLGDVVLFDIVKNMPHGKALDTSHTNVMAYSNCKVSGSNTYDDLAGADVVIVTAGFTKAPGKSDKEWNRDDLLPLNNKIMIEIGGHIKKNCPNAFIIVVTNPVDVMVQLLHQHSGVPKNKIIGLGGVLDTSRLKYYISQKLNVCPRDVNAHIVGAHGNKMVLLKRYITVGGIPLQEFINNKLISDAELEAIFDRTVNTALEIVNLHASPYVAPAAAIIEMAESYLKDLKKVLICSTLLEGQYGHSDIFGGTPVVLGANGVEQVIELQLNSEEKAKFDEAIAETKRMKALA

[4] = inhibition of 3D7 malaria parasite growth – strain 3D7 (AID 2306); details: P. falciparum 3D7 erythrocytic growth, LDH absorbance, 72 h; at 2 µM; hits give high values
[5] = molecular target: Calcium-dependent protein kinase 1 (Plasmodium falciparum (isolate 3D7)) (UniProt P62344); assay: PfCDPK1 kinase inhibitors, biochemical, TCAMS library (AID 1159585; cut-off not given, nearly all actives have IC50 up to about 0.98 µM;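 also: inhibitors leave more ATP so luminescence rises with inhibition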); details: recombinant PfCDPK1, Kinase-Glo ATP depletion luminescence
Chain of Calcium-dependent protein kinase 1 (Plasmodium falciparum (isolate 3D7)) (P62344 whole entry, looked up): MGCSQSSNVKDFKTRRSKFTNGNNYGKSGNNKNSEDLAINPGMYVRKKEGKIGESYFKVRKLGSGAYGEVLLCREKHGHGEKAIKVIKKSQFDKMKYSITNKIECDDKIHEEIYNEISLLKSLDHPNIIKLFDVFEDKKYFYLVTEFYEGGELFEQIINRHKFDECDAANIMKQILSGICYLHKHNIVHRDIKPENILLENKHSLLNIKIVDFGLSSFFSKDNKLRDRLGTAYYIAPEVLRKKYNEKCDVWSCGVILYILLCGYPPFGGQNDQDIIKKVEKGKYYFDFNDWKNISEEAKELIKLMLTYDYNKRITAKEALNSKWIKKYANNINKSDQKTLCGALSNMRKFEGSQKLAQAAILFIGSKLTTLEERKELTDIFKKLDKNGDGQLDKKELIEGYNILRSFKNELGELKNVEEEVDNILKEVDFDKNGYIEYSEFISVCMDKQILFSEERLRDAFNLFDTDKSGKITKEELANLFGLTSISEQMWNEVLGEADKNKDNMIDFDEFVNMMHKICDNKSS

[6] = molecular target: Plasmodium falciparum protein kinase 6 (PK6, PF3D7_1337100) (UniProt Q8IDW1); assay: PfPK6 kinase inhibitors, biochemical, TCAMS library (AID 1159586); details: recombinant PfPK6, Kinase-Glo ATP depletion luminescence
Chain of Plasmodium falciparum protein kinase 6 (PK6, PF3D7_1337100) (Q8IDW1 1-305): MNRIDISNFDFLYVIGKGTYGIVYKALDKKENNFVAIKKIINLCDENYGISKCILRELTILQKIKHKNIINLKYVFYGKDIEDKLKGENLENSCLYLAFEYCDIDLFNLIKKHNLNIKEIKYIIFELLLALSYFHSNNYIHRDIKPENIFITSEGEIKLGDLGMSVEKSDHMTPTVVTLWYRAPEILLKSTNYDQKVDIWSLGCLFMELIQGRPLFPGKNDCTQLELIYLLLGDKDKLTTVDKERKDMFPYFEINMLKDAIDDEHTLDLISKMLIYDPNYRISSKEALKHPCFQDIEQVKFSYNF

[7] = molecular target: Protein kinase 7 (PK7), Plasmodium falciparum 3D7 (PF3D7_0213400) (UniProt Q7YTF7); assay: inhibition of Plasmodium PK7 catalytic activity – biochemical, TCAMS antimalarial set, Kinase-Glo luminescence (AID 1159587); details: recombinant PfPK7, Kinase-Glo ATP depletion luminescence
Chain of Protein kinase 7 (PK7), Plasmodium falciparum 3D7 (PF3D7_0213400) (Q7YTF7 1-343): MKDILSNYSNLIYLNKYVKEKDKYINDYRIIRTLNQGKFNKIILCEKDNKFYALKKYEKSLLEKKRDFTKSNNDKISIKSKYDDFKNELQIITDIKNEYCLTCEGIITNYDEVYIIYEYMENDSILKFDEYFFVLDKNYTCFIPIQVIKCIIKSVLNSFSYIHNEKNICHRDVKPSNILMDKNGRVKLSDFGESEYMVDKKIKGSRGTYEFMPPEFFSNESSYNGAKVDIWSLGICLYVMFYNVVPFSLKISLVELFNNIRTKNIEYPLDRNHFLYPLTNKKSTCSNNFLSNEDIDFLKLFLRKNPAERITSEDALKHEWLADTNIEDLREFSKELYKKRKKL

[8] = molecular target: Calcium-dependent protein kinase 4 (Plasmodium falciparum (isolate 3D7)) (UniProt Q8IBS5); assay: PfCDPK4 kinase inhibitors, biochemical, TCAMS library (AID 1159588; cut-off not given, nearly all actives have IC50 up to about 0.91 µM); details: recombinant PfCDPK4, Kinase-Glo ATP depletion luminescence
Chain of Calcium-dependent protein kinase 4 (Plasmodium falciparum (isolate 3D7)) (Q8IBS5 whole entry, looked up): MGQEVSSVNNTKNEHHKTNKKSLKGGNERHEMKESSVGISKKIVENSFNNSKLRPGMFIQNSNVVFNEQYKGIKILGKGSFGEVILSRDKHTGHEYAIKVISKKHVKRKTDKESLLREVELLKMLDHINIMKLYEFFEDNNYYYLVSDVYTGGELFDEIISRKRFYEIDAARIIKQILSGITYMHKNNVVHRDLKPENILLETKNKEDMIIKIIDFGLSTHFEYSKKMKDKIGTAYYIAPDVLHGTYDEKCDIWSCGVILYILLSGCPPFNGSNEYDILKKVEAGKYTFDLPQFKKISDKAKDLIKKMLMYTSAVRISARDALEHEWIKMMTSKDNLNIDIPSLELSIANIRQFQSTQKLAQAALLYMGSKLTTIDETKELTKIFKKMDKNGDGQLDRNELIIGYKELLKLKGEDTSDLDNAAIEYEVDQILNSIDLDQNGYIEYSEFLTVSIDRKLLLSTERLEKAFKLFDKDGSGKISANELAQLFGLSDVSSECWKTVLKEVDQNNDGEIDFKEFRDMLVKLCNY

O=[N+]([O-])c1cccc(CNCC2CCN(Cc3ccc(O)cc3)CC2)c1
growth inhibition [1]: 5%
inhibition [2]: 8%
inhibition [3]: 1%
growth inhibition [4]: 98% (active)
outcome [5]: inactive
outcome [6]: inactive
outcome [7]: inactive
outcome [8]: inactive

O=C(Nc1ccc(Br)cc1)N(CCN1CCOCC1)CC(O)COc1ccc(Cl)c(F)c1 (stereo not given)
growth inhibition [1]: 30%
inhibition [2]: 3%
inhibition [3]: -4%
growth inhibition [4]: 98% (active)
outcome [5]: inactive
outcome [6]: inactive
outcome [7]: inactive
outcome [8]: inactive

COc1cc2nc(-c3ccccc3)nc(N3CCN(C(=O)c4ccco4)CC3)c2cc1OC
growth inhibition [1]: 87% (active)
inhibition [2]: -7%
inhibition [3]: 7%
growth inhibition [4]: 89% (active)
outcome [5]: inactive
outcome [6]: inactive
outcome [7]: inactive
outcome [8]: inactive

CCOc1ccc2c(NN=Cc3ccc(OC)c(OC)c3)cc(C)nc2c1
growth inhibition [1]: 58% (active)
inhibition [2]: 22%
inhibition [3]: 2%
growth inhibition [4]: 100% (active)
outcome [5]: inactive
outcome [6]: inactive
outcome [7]: inactive
outcome [8]: inactive

C[C@H](NC(=O)c1c(CN2CCC(N3CCCCC3=O)CC2)c(-c2cccs2)nc2ccccc12)C1CCCCC1
growth inhibition [1]: 73% (active)
inhibition [2]: 8%
inhibition [3]: 2%
growth inhibition [4]: 91% (active)
outcome [5]: inactive
outcome [6]: inactive
outcome [7]: inactive
outcome [8]: inactive

Cc1cc(NC(=O)Nc2ccc3nc(C)oc3c2)c2cc(Cl)ccc2n1
growth inhibition [1]: 57% (active)
inhibition [2]: -10%
inhibition [3]: -2%
growth inhibition [4]: 100% (active)
outcome [5]: inactive
outcome [6]: inactive
outcome [7]: inactive
outcome [8]: inactive

O=C(Cc1ccc(NC(=O)c2ccc(O)c(-c3cccc([N+](=O)[O-])c3)c2)cc1)NCCN1CCCCC1
growth inhibition [1]: 3%
inhibition [2]: 4%
inhibition [3]: 4%
growth inhibition [4]: 89% (active)
outcome [5]: inactive
outcome [6]: inactive
outcome [7]: inactive
outcome [8]: inactive

COc1cccc(NC(=O)Nc2cc(-c3ccc4[nH]ncc4c3)cc3c2CNC3=O)c1
growth inhibition [1]: 100% (active)
inhibition [2]: 3%
inhibition [3]: 5%
growth inhibition [4]: 98% (active)
outcome [5]: inactive
outcome [6]: inactive
outcome [7]: inactive
outcome [8]: inactive

Cc1ccc2nc(-c3ccc(C(=O)NC4CCN(Cc5ccccc5)CC4)s3)[nH]c2c1
growth inhibition [1]: 83% (active)
inhibition [2]: 13%
inhibition [3]: -5%
growth inhibition [4]: 97% (active)
outcome [5]: inactive
outcome [6]: inactive
outcome [7]: inactive
outcome [8]: inactive

Cc1cccc(-c2nn(-c3ccccc3)c3[nH]c(=O)c(CN4CCSCC4)cc23)c1
growth inhibition [1]: 98% (active)
inhibition [2]: -3%
inhibition [3]: 0%
growth inhibition [4]: 98% (active)
outcome [5]: inactive
outcome [6]: inactive
outcome [7]: inactive
outcome [8]: inactive

O=C(NCCCCN1CCC(c2ccc3c(c2O)CCCC3)CC1)c1ccc(-c2ccc(Cl)cc2)cc1
growth inhibition [1]: 72% (active)
inhibition [2]: 97% (active)
inhibition [3]: 1%
growth inhibition [4]: 98% (active)
outcome [5]: inactive
outcome [6]: inactive
outcome [7]: inactive
outcome [8]: inactive

CCC(C)NC(=O)CN1CN(c2ccccc2)C2(CCN(C(=O)c3ccc4ccccc4c3)CC2)C1=O (stereo not given)
growth inhibition [1]: 78% (active)
inhibition [2]: -6%
inhibition [3]: -2%
growth inhibition [4]: 95% (active)
outcome [5]: inactive
outcome [6]: inactive
outcome [7]: inactive
outcome [8]: inactive

OC(CNCc1ccco1)Cn1c2ccc(Br)cc2c2cc(Br)ccc21 (stereo not given)
growth inhibition [1]: 72% (active)
inhibition [2]: 10%
inhibition [3]: -3%
growth inhibition [4]: 92% (active)
outcome [5]: inactive
outcome [6]: inactive
outcome [7]: inactive
outcome [8]: inactive

COc1ccc(C2(CNCC(O)c3cccc([N+](=O)[O-])c3)CCCC2)cc1OC (stereo not given)
growth inhibition [1]: 85% (active)
inhibition [2]: 10%
inhibition [3]: 5%
growth inhibition [4]: 93% (active)
outcome [5]: inactive
outcome [6]: inactive
outcome [7]: inactive
outcome [8]: inactive

CCOC(=O)CCCOc1cc(Cc2cnc(N)nc2N)cc(OC)c1OC
growth inhibition [1]: 3%
inhibition [2]: 12%
inhibition [3]: -7%
growth inhibition [4]: 97% (active)
outcome [5]: inactive
outcome [6]: inactive
outcome [7]: inactive
outcome [8]: inactive

CCN(CC)CCCC(C)Nc1c2ccccc2nc2c1ccc1ccccc12 (stereo not given)
growth inhibition [1]: 34%
inhibition [2]: 18%
inhibition [3]: 3%
growth inhibition [4]: 96% (active)
outcome [5]: inactive
outcome [6]: inactive
outcome [7]: inactive
outcome [8]: inactive

FC(F)(F)c1ccc(-c2cncc(-c3ccc(C(F)(F)F)cc3)n2)cc1
growth inhibition [1]: 97% (active)
inhibition [2]: 9%
inhibition [3]: -7%
growth inhibition [4]: 98% (active)
outcome [5]: inactive
outcome [6]: inactive
outcome [7]: inactive
outcome [8]: inactive

O=C(c1cc(OC(F)(F)F)ccc1O)N1CCN(c2ccccc2)CC1
growth inhibition [1]: 1%
inhibition [2]: -10%
inhibition [3]: -4%
growth inhibition [4]: 88% (active)
outcome [5]: inactive
outcome [6]: inactive
outcome [7]: inactive
outcome [8]: inactive

Nc1ncc(-c2ccsc2)c2ccc(-c3cnc[nH]3)cc12
growth inhibition [1]: 70% (active)
inhibition [2]: 31%
inhibition [3]: -7%
growth inhibition [4]: 100% (active)
outcome [5]: inactive
outcome [6]: inactive
outcome [7]: inactive
outcome [8]: inactive

O=C(/C=C/c1ccc(Cl)c(Cl)c1)NCCCCCN1CCC(NC(=O)Nc2ccc(F)c(F)c2)CC1
growth inhibition [1]: 4%
inhibition [2]: 24%
inhibition [3]: 2%
growth inhibition [4]: 99% (active)
outcome [5]: inactive
outcome [6]: inactive
outcome [7]: inactive
outcome [8]: inactive
